# Reference: the supplement of paper PMC8699584
# Structures can show the parent of a compound that is named as a salt. ± gives the standard deviation of the averaged measurements.
# Tests used:
# Molm13 = test: cell viability relative to DMSO control (bortezomib = 0%); higher = less growth inhibition; settings: 10 nM; 72 h
# In short: (§1)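 Cell viability was assessed by CellTiter-Glo luminescence. Acute myeloid leukemia cells were seeded at 1000 cells per well in 50 µL on a 384-well library of 679 compounds at a single 10 nM dose for 72 h. Per-plate linear regression set DMSO-treated cells at 100% and positive-control-treated cells at 0%.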
# Mv4-11 = test: as above; settings: 10 nM; 72 h
# In short: as §1
structure (smiles),measurement,setting,value
O=C(COc1ccc(Cl)cc1)NC1CCC(NC(=O)COc2ccc(Cl)cc2)CC1 (configuration not stated),cell viability,Molm13,109 ± 1.8%
same,cell viability,Mv4-11,111 ± 14%
C[C@@H]1CN(C(=O)c2ccc(NC(=O)c3cc(O[C@H](C)c4c(Cl)ccc(F)c4Cl)c(N)nn3)cc2)C[C@H](C)N1 [Ensartinib],cell viability,Molm13,127 ± 20%
same,cell viability,Mv4-11,118 ± 12%
N#Cc1c(O)c2c(-c3ccc(-c4ccccc4O)cc3)csc2[nH]c1=O,cell viability,Molm13,111 ± 27%
same,cell viability,Mv4-11,93.9 ± 14%
Nc1nccc(Oc2ccc3c(C(=O)Nc4cccc(C(F)(F)F)c4)cccc3c2)n1,cell viability,Molm13,94.7 ± 6.4%
same,cell viability,Mv4-11,117 ± 8.5%
Nc1ncnc2c1c(-c1cccc(OCc3ccccc3)c1)cn2C1CC(CN2CCC2)C1 (configuration not stated) [NVP-AEW541 (hydrochloride)],cell viability,Molm13,110 ± 11%
same,cell viability,Mv4-11,90.7 ± 25%
CN1CCN(S(=O)(=O)c2ccc(-c3cnc(N)c(C(=O)Nc4cccnc4)n3)cc2)CC1,cell viability,Molm13,95.5 ± 17%
same,cell viability,Mv4-11,100 ± 0.48%
O=C(Nc1cc(Oc2cc(F)c(NC(=O)C3(C(=O)Nc4ccc(F)cc4)CC3)cc2F)ccn1)C1CC1 [Altiratinib(DCC2701)],cell viability,Molm13,106 ± 12%
same,cell viability,Mv4-11,120 ± 8.4%
COc1ccc(Cl)c(Nc2nc3ccccc3nc2NS(=O)(=O)c2cccc(NC(=O)C(C)(C)N)c2)c1 [Pilaralisib (XL147)],cell viability,Molm13,117 ± 4%
same,cell viability,Mv4-11,110 ± 11%
C=CC(=O)Nc1cc2c(Nc3ccc(F)c(Cl)c3)ncnc2cc1OCCCN1CCOCC1 [Canertinib (CI-1033)],cell viability,Molm13,118 ± 10%
same,cell viability,Mv4-11,111.9 ± 0.6%
N#CC(=C(/N)Sc1ccccc1N)/C(C#N)=C(\N)Sc1ccccc1N,cell viability,Molm13,99.3 ± 16%
same,cell viability,Mv4-11,104 ± 7%
Nc1nccc(Oc2ccc(NC(=O)c3c[nH]cc(-c4ccc(F)cc4)c3=O)cc2F)c1Cl,cell viability,Molm13,60.9 ± 5.7%
same,cell viability,Mv4-11,83.1 ± 3.7%
